Screens as filed in PubChem BioAssay.
PLK1 PBD inh: inhibitors of human PLK1 polo-box domain binding | Potency, µM, hits mostly inhibitors | Plk1 PBD binding of FITC phosphopeptide, fluorescence polarization | 360,000 tested, 2.8% active | P53350; further: series mostly up to about 57 µM; nearly all actives have a fitted effect of over 65% in size
PI5P4Ka inh: PI5P4K alpha (human) kinase inhibition. 330,000 tested, 1.2% active. max response, %. PI5P4Kalpha enzyme, ADP-Glo luminescence, 60 min; hits give low values; active means max response of -50% or lower; inconclusive means between -30% and -50%; inactive means -30% or higher; further: value at the top dose of about 77 µM
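Controls without substrate or without enzyme flank wells where PI5P4Kalpha converts substrate using 5 microM ATP (final). Incubation lasts 60 minutes at room temperature; ADP formed is read by ADP-Glo luminescence.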
G9a block: inhibitors of human histone lysine methyltransferase G9a; Potency, µM (highest dose often 102 µM), actives largely listed as inhibitors; G9a H3K9 monomethylation, AlphaScreen, 2 h; Q96KQ7; 350,000 tested, 8.8% active; further: nearly all actives have a fitted effect of over 75% in size
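Enzyme 20 nM + cpd, 15 min RT; add b-H3K9 pep 500 nM / SAM 20 uM; 2 h RT; anti-H3K9me1 Ab 0.5 ug/mL + SA donor / anti-rabbit acceptor beads 20 ug/mL each, 10 min; AlphaScreen read.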
BAZ2B block: inhibitors of human BAZ2B bromodomain; 360,000 tested, 4.4% active; AlphaScreen BAZ2B-H3K14Ac peptide displacement; Q9UIF8; Potency, µM (titrated, usually from 114 µM), hits mostly inhibitors; further: nearly all actives have a fitted effect of over 60% in size
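In this displacement format the biotinylated H3(5-23) peptide acetylated at Lys14 serves as ligand at 50 nM, with BAZ2B at 50 nM in PBS pH 7.4 containing 0.01% Tween-20. Donor and acceptor beads are 10 ug/mL final.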
JMJD2A Tudor inh: blocks the human JMJD2A Tudor domain; O75164; AlphaScreen JMJD2A-Tudor / H3K4me3 peptide binding; Potency, µM (top dose mostly 114 µM), hits mostly inhibitors; 390,000 tested, 4.4% active; AID 504339; further: nearly all actives have a fitted effect of over 50% in size
Target sequence (O75164 whole entry, looked up, the tested form may be a part): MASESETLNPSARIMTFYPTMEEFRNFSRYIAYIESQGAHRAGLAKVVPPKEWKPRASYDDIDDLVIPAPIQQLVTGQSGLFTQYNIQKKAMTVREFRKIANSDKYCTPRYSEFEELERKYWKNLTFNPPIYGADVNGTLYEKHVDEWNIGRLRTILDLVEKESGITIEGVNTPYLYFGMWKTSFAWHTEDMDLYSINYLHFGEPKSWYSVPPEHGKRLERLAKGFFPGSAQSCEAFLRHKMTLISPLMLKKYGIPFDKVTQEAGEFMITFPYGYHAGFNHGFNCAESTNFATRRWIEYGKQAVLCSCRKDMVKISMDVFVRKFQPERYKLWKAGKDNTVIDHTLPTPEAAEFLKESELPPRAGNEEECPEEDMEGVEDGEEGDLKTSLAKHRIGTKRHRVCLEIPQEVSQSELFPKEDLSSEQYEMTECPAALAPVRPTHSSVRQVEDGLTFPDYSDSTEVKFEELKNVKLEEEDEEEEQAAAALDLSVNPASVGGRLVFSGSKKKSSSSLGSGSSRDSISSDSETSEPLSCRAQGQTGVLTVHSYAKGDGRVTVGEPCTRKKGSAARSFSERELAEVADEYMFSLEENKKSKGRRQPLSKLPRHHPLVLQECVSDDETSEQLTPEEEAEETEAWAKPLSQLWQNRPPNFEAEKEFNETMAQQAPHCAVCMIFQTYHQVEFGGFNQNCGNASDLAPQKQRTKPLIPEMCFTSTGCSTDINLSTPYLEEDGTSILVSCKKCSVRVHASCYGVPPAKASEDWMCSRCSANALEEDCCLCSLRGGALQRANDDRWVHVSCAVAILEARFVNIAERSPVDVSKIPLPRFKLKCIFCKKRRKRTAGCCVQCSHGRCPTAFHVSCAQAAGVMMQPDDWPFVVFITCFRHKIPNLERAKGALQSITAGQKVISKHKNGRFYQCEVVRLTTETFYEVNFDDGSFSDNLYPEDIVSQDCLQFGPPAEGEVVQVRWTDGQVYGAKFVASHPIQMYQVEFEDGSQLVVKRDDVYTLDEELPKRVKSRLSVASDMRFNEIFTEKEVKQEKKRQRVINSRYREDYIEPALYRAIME
HP1b binding inh: inhibitors of HP1-beta chromodomain binding to methylated histone tails; AlphaScreen HP1-beta / biotin-H3K9me3 peptide binding; Potency, µM (highest dose often 114 µM), actives largely listed as inhibitors; 390,000 tested, 0.56% active; AID 540317; further: nearly all actives have a fitted effect of over 70% in size
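Compound inhibition of the preformed complex between 50 nM HP1-beta and 50 nM biotinylated H3K9me3 peptide was read by AlphaScreen. Buffer was PBS pH 7.4 with 0.01% Tween-20. Incubations ran 30 min at room temperature, with 10 ug/mL donor/acceptor beads.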
A number is an active result; i = inactive; ? = inconclusive; nt = no result shown; [ ] = remark or other dose. Compounds with a hit are over-represented: about 12% of the library has one in this group of screens. Unless noted, the call rests on the fitted dose curve; in most records, active means well fitted curve in the direction sought with a large enough effect; inconclusive means small, poorly fitted or top-dose-only effect, or another doubt; inactive means no such curve, though single readings can be large; an effect the other way counts as inactive or inconclusive.

SMILES | PLK1 PBD inh | PI5P4Ka inh | G9a block | BAZ2B block | JMJD2A Tudor inh | HP1b binding inh
CCN(CC(=O)Nc1cc(Cl)ccc1C)C(=O)COc1cccc2c1OC(C)(C)C2 | i | i | i | i | i | i
Nc1ccc(S(=O)(=O)N2CCN(S(=O)(=O)c3c(F)cccc3F)CC2)cc1 | nt | nt | nt | nt | 89µM | nt
Cc1ccc(NC(=O)Nc2ccccc2C(N)=O)cc1 | i | i | i | i | i | i
COc1ccc(CN(C(=O)Nc2cccc(Cl)c2)c2ccccn2)cc1OC | nt | nt | i | i | i | i
O=C(NNc1nc2cc3c(cc2s1)OCCO3)c1ccccc1 | i | i | 40µM | i | i | i
Cc1cccc(N2CCN(Cc3ccc(Br)o3)CC2)c1C | i | i | 25µM | ? | 28µM | i
COc1cc(/C=C2\SC(c3ccccc3)=NC2=O)cc(Cl)c1O | 11µM | -99 | i | 35µM | 6.3µM | 13µM
Cc1ccc(C(=O)c2cn(Cc3ccccc3)c3nc(C)ccc3c2=O)cc1 | nt | nt | i | i | i | i
COc1ccc(CN2CCC(C)CC2)cc1OCc1ccccc1 | i | i | i | i | i | i
Cn1ncc2c(Nc3cccc(C#N)c3)ncnc21 | nt | nt | i | i | ? | i
COc1ccc(NCC(=O)N/N=C/C=C/c2ccccc2[N+](=O)[O-])cc1 | i | i | 11µM | 40µM | 79µM | i
CC(C)c1ccc(/C=c2\sc3n(c2=O)C(N)=C(C#N)C(c2ccc(C(C)C)cc2)C=3C(N)=O)cc1 (centres undefined) | i | ? | nt | nt | i | i
Cn1c(CC(=O)Nc2ccc(Cl)c(Cl)c2)n[nH]c1=S | i | i | 14µM | i | i | i
CC(=O)N1CC(C)Oc2ccc(S(=O)(=O)NC(CC(=O)O)c3ccc(C)cc3C)cc21 (centres undefined) | i | i | 79µM | i | i | i
COCc1cc(C)nc(N/N=C/c2ccc(-c3ccc(C(=O)O)c(Cl)c3)o2)c1C#N | nt | nt | 11.2µM | 79.4µM | nt | nt
Cc1ccc(Nc2nc(CSc3nnc(-c4ccccc4C)n3C)cs2)cc1 | i | i | 32µM | ? | 79µM | i
CCCc1ccc(OC(C)C(=O)Nc2sc3c(c2C(=O)OC)CCCCC3)cc1 (centres undefined) | nt | nt | 7.9µM | i | i | ?
COc1cccc(NC(=O)Nc2ccccc2SC)c1 | 19µM | i | i | i | i | i
c1ccc(CCn2nnnc2CN2CCCc3ccccc32)cc1 | 13µM | i | ? | i | i[11.4 µM] | i
Cc1nc(SCC(=O)NC2CCS(=O)(=O)C2)c2c3c(sc2n1)CCC3 (centres undefined) | i | i | nt | nt | i | i
O=C(O)c1ccc(Cn2cnc3cccnc32)cc1 | i | i | 40µM | i | i | i
CC(C)(C)c1csc(N/N=C/c2cccnc2)n1 | i | i | ? | 39.8µM | ? | i
COCCn1c(SCC(=O)c2ccc(CNC(C)=O)o2)nc2ccccc2c1=O | i | i | i | i | 79.4µM | i
CCNC(=S)Nc1ccc2c(c1)c(=O)n(C)n2Cc1cccc(C(F)(F)F)c1 | 27µM | i | nt | nt | nt | nt
Cc1ccc(NS(=O)(=O)c2cc(NC(=O)C(C)Oc3ccccc3)ccc2C)c(C)c1 (centres undefined) | i | i | i | i | i | i
SMILES | PLK1 PBD inh | PI5P4Ka inh | G9a block | BAZ2B block | JMJD2A Tudor inh | HP1b binding inh
CCCCN1C(=O)CC(Sc2ccccc2C(=O)O)C1=O (centres undefined) | i | nt | i[12.7 µM] | i | i | i
Cc1nc2c3ccccc3n(Cc3ccccc3F)c2s1 | i | i | ? | ? | i | i
O=C(O)c1ccccc1C(=O)Nc1ccc(Oc2cccc3ccccc23)cc1 | i | i | 39.8µM | 50.1µM | i | i
Cc1ccc(CN(C(=O)COc2ccc(F)cc2)C2CCS(=O)(=O)C2)o1 (centres undefined) | nt | nt | i | i | i | i
O=C(Cn1cc2c(n1)CCCCC2)NCc1ccccc1 | 30µM | i | i | i | i | i
COc1cccc(C(=O)N2CCN(Cc3nc(CC4CC4)no3)CC2)c1 | i | i | i | i | i | i
N/C(=N\OC(=O)c1cc(Br)ccc1Cl)c1ccccn1 | i | i | 56µM | i | i | i
CC1CN(CCOCCSc2ccccc2)CC(C)O1 (centres undefined) | i | i | i[12.7 µM] | i | i | i
CC1(C)CC(=S)Nc2ccccc2S1 | 27µM | nt | 7.9µM | i | i | ?
O=C(NCCN1CCOCC1)c1ccc2c(c1)N(Cc1ccccc1)CCS2 | 26.7µM | i | 50.1µM | i | ? | i
C#CCOCCOCCOCCNc1nc(N2CCN(C(=O)C([C@@H](C)O)n3cc([C@@H](N)CCCCN)nn3)CC2)nc(N2CCN(C(=O)[C@H](CCC(=O)O)n3cc([C@@H](N)CCCCN)nn3)CC2)n1 (some centres undefined) | i | i | nt | nt | ? | i
O=C(NCc1ccccc1)/C(=N\O)c1ccccc1 | i | i | i | i | i | i
CC1=C(c2ccc(C)c(C)c2)S(=O)(=O)N(Cc2ccc(C(=O)Nc3cc(F)ccc3F)cc2)C1=O | nt | nt | i | i | i | i
CCN(CCNC(=O)CN(C)S(=O)(=O)c1cccc2nsnc12)c1ccccc1 | i | nt | 40µM | ? | ? | i
Cc1ccc(/C=C2/C(=N)N3N=C(CC(=O)N4CCCC4)SC3=NC2=O)o1 | i | i | 32µM | i | i | i
CC(=O)c1ccc(OC(=O)CCc2nc3ccccc3s2)cc1 | ? | i | 31.6µM | ? | i | i
Cc1cc(C)cc(OCC(=O)Nc2ccc(N3CCCCC3)cc2)c1 | i | i | i[2.33 µM] | i | i | ?
Cc1ccc(NC(=O)c2cc(S(=O)(=O)N(C)C3CCCCC3)ccc2F)cc1C | nt | nt | i | i | i | i
O=S(=O)(/N=C(/Nc1ccccn1)c1ccccc1)c1ccc(F)cc1 | i | i | nt | i | i | i
Cc1c(C(=O)N2CCN(Cc3ccccc3)CC2)oc2c1C(=O)CC(C)(C)C2 | ? | i | 35µM | 79µM | i | i
COc1ccc(N2CCN(CCCNC(=O)Cn3c(=O)c4cccn4c4cccnc43)CC2)cc1 | i | i | 40µM | 32µM | 50µM | i
Cc1cc(/C=C\c2ccc3cc(N(C)C)ccc3[n+]2C)c(C)n1-c1ccccc1 | ? | ? | 13µM | 13µM | 50µM | ?
C/C(=C\C(=O)c1ccc(C)cc1)Nc1cccc(O)c1 | i | nt | 50µM | 50µM | ? | i
O=C(O)CCn1cc(/C=C2\SC(=S)NC2=O)c(-c2ccccc2)n1 | i | ? | ? | nt | i | i
CCOc1ccc(CNC(=O)c2ccc(-c3nc(CSc4ccc(C)cc4)c(C)o3)cc2)cc1 | nt | nt | ? | i | i | i
COC(=O)c1c(NC(=O)CCCOc2cccc(C)c2)sc2c1C(C(=O)OC)CC2 (centres undefined) | nt | nt | 1.1µM | 35µM | ? | ?
COc1cc(OC)c(NC(=O)CN2CCCN(Cc3ccccc3C)S2(=O)=O)cc1Cl | nt | nt | i | i | i | i
CCN(CC)S(=O)(=O)c1ccc(C(=O)NCCSc2c(-c3ccc(OC)cc3)[nH]c3ccccc23)cc1 | nt | nt | i | i | i | i
